# Screening results from PubChem.
# D1 PAM = enhances dopamine response at the human D1 receptor. P21728. HEK293 TREx D1 cells, calcium flux, dopamine EC20 potentiation. potentiation, % at 10 µM. 0.036% of 360,000 active. AID 504651; in the data active = potentiation above about 30%; note: 0% is about no effect
# TRHR ag = activates the human TRH receptor. 0.18% of 360,000 active. P34981. activation, % at 2 µM. TRHR cells, calcium flux fluo-8, FDSS agonist mode. AID 493084; note: 0% is about no effect
# Target sequence (P34981 whole entry, looked up): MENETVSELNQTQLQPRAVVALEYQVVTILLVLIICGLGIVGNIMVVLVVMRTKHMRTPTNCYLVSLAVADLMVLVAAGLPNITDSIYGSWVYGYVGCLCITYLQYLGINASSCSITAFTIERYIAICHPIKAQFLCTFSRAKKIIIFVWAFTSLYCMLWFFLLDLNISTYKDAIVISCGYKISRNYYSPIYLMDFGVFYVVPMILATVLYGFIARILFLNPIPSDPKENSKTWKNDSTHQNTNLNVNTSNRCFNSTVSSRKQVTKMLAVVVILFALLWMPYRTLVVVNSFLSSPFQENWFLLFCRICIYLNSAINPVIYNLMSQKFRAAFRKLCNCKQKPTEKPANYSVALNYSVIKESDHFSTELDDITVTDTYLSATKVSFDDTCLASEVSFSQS
#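 TRHR-expressing cells, plated overnight in medium with 10% serum, were loaded with fluo-8 calcium dye at room temperature. After a 10 s baseline, library compound was pin-added and calcium release was recorded kinetically (ex 480/em 530) as agonist response.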
# D1 antag = human D1 dopamine receptor antagonism; HEK293 TREx D1 cells, calcium flux, dopamine EC80; stronger effect = lower value; AID 504652; activity change, negative = inhibition, % at 10 µM; 3.2% of 360,000 active; P21728; in the data active = activity change below about -30%; note: % is set by controls: 0 for no effect and ±100 for the full control effect
#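 Tetracycline-induced HEK293 T-REx cells with force-coupled D1 receptor were loaded with a no-wash calcium dye. Compound was added after a 10 s baseline and read kinetically for 180 s; EC80 dopamine was then added and calcium flux followed another 180 s.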
# TRHR PAM = allosteric enhancers of human TRH receptor; P34981; TRHR cells, fluo-8 calcium fluorescence, EC20 TRH enhancement; enhancement, % at 2 µM; 0.66% of 360,000 active; AID 493056; in the data active = enhancement above about 30%; note: 0% is about no effect
#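 Enhancer read-out: after compound pinning and an initial kinetic agonist-mode read, an EC20 of TRH (10 nM final) was injected and fluo-8 calcium signal (Ex 480/Em 530) followed at 1 s/cycle for 100 cycles in TRHR-expressing cells.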
# D1 ag = human D1 receptor agonism | AID 504660 | HEK293 T-REx D1 cells, calcium flux, agonist mode | 1% of 360,000 active | activation, % at 2 µM | P21728; note: 0% is about no effect
#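 Tetracycline-induced HEK293 TREx D1 cells, force-coupled to calcium signalling, were dye-loaded with a no-wash calcium kit. Compound was pin-added after a 10 s baseline. Fluorescence was read kinetically at 1 cycle/s for 180 s, with calcium rises flagged as agonism.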
# * = called active by the depositor; . = no result given; ! = repeats disagree. The list is not random: actives were taken first. Their share in the collection is about 4.7%. Cut-off read from the data, not from the text of the source, unless noted: active = activation above about 30%; inactive = the rest.
SMILES,D1 PAM,TRHR ag,D1 antag,TRHR PAM,D1 ag
Nc1nn(-c2ccccc2)c(N)c1N=Nc1ccc2c(c1)OCO2,-7.0,-0.6,-44.6*,0.8,-0.3
O=S(=O)(c1ccc(Cl)cc1)c1nc(-c2cccs2)oc1SCc1ccc(F)cc1,-0.7,1.2,8.1,4.1,4.9
COc1cccc(COC(=O)C2CCN(S(=O)(=O)c3ccc(C)cc3C)CC2)c1OC,-18.4,1.4,-44.1*,-3.6,17.7
CC1(C)CC(=O)c2c(Cc3ccccc3)noc2C1,-2.3,0.3,-11.5,31.7*,2.2
Cc1nc(-c2ccc(F)cc2)c(CC(=O)N(C)CC(=O)Nc2ccccc2Cl)s1,1.9,-0.4,3.8,-5.7,0.6
COc1ccc(OC)c(CN(CCN2CCOCC2)C(=O)Nc2cccc(Cl)c2)c1,-0.3,0.6,-31.2*,-1.3,2.3
C/C(=N\OCC(=O)OCC(=O)NC(=O)c1ccccc1)c1ccc2c(c1)OCO2,0.8,0.7,-40.4*,-2.4,3.1
COc1ccc(C(=O)N2CC(=O)Nc3ccc(C)cc3C2c2ccccc2)cc1OC (stereo not given),-0.6,2.3,1.3,4.2,8.4
CC(Oc1ccc(Br)cc1)C(=O)NNC(=O)CCN1CCN(c2ccccc2)CC1 (stereo not given),-9.8,-0.7,-21.3,-2.4,1.4
COc1cccc(-c2ccc3c(N)c(C(=O)c4ccc(F)cc4)sc3n2)c1,-4.3,24.3,-10.3,7.8,149.8*
O=C(COC(=O)CCc1nc2ccccc2c(=O)[nH]1)Nc1ccccc1Cl,5.4,-1.1,-41.1*,8.8,0.8
CCCNC(=O)Cn1c(=O)/c(=C\c2ccc(-c3cccc([N+](=O)[O-])c3)o2)s/c1=C\C(=O)C(C)(C)C,-3.4,3.6,2.1,7.0,18.8
CN1C(=O)/C(=C/c2cccc(Cl)c2)Sc2ccc(C(=O)N3CCCC3)cc21,3.6,0.1,-35.9*,23.1,8.1
C=CCNC(=O)CN(c1ccc(F)cc1)S(=O)(=O)c1ccc(OC)cc1,-11.8,0.0,-48.9*,3.0,3.2
COc1ccccc1NC(=O)N1CCC(CN2CCc3ccccc3C2)CC1,-4.2,0.3,0.5,-1.4,0.8
CCN(C(=O)CN1c2ccccc2CC1C)c1c(N)n(Cc2ccccc2)c(=O)[nH]c1=O (stereo not given),45.5*,0.4,-0.6,1.4,2.0
CCS(=O)(=O)c1nc(S(=O)(=O)c2ccc(C)cc2)c(NCCN2CCOCC2)s1,5.5,0.0,-0.9,11.1,1.6
O=C1CC(N2CCN(c3ccc(Cl)c(Cl)c3)CC2)C(=O)N1 (stereo not given),-15.6,-0.4,-21.3,16.1,32.3*
CC(=O)OC1COC(OC2C(O)C(C)OC(OC3C(OC4CCC5(C)C(CCC6(C)C5CC=C5C7CC(C)(C)CCC7(C(=O)O)CCC56C)C4(C)CO)OCC(O)C3O)C2O)C(O)C1OC(C)=O (stereo not given),26.1,15.7,186.8,-10.4,323.1*
S=C(NCc1ccccc1)NCc1ccc(Cl)cc1,0.4,0.1,-15.0,-1.5,6.4
CCc1ccc(Nc2ccc(C(N)=O)cc2[N+](=O)[O-])cc1,-3.9,-0.3,-39.7*,0.4,1.1
COC(=O)c1ccccc1NC(=O)c1cc(C)nc2c1c(C)nn2-c1ccc(C)cc1,-3.2,0.4,-9.2,0.6,2.9
Cn1cc(S(=O)(=O)N2CCN(c3ccccc3F)CC2)c(=O)n(C)c1=O,-3.5,-0.2,1.7,-5.9,-0.8
CN(C)S(=O)(=O)c1cccc(NC(=O)Cc2ccc(Cl)cc2)c1,-6.2,0.3,-31.9*,-3.1,20.8
CCS(=O)(=O)c1nn2c(N)c(/C=C3/C=CC(=O)C(OC)=C3)c(=O)nc2s1,-2.6,14.7,13.4,6.8,30.9*
SMILES,D1 PAM,TRHR ag,D1 antag,TRHR PAM,D1 ag
COc1ccc(C(=O)CSc2nnc(Cn3cnc4ccccc43)o2)cc1,-10.9,-0.1,-33.7*,0.9,22.2
COc1cccc(/C=C/c2nc(C#N)c(NCCc3ccc(OC)c(OC)c3)o2)c1,1.1,-2.0,4.0,-12.1,1.0
CN1CCN(C(c2ccccc2Cl)c2sc3nc(-c4ccco4)nn3c2O)CC1 (stereo not given),-1.6,-0.2,.,19.7,6.4
CCCCCCn1c(O)c(/C=C2\C=NN=C2c2ccccc2)sc1=S,-0.2,-0.7,10.9,32.6*,2.6
CNS(=O)(=O)c1cn(CC(=O)N2CCN(c3ccc(Cl)cc3)CC2)cc1S(=O)(=O)NC,-1.5,-0.5,-4.2,1.1,0.7
COc1ccc(C)cc1NC(=O)C1CCN(S(=O)(=O)Cc2ccccc2)CC1,2.6,0.0,-47.0*,3.6,-0.4
COCCNC(=O)CCc1c(C)nc2c(c(C)nn2-c2ccc(C)cc2)c1C,-0.7,-0.4,-3.7,0.8,3.4
Cc1cc(C)cc(C(=O)n2nc(C)c(S(=O)(=O)N3CCOCC3)c2C)c1,-2.9,-0.6,1.5,12.4,-1.8
Cc1ccc(NC(=O)Nc2nnc(SCC(=O)N3CCCCC3)s2)cc1,-4.1,0.4,.,-1.7,6.5
Cc1nn(C)c(C)c1S(=O)(=O)N(CC(=O)Nc1nccs1)c1ccc(C(C)C)cc1,-1.8,0.1,0.8,13.8,1.0
O=C(COC(=O)c1ccc(O)cc1O)c1ccc2c(c1)OCO2,2.4,0.4,-15.1,-9.8,0.8
Cc1ccc(-n2nc3c(N4CCCC(C(=O)NCc5ccccc5C)C4)nnc(C)c3c2C)cc1 (stereo not given),53.1*,-0.2,17.2,2.3,44.3*
CC(C)C[C@H](N)c1nnc(S(=O)(=O)Cc2ccc(F)cc2)o1,-16.1,-0.4,-70.3*,-3.5,9.7
CC(C)c1ccc(NC(=O)N2CCN(c3ccc(Cl)c(Cl)c3)CC2)cc1,-2.5,0.3,-15.2,-3.5,15.0
c1ccc2c(CNCCN3CCOCC3)cccc2c1,-10.7,-0.1,-31.6*,5.4,2.5
CNCCCC1c2ccccc2C=Cc2ccccc21,-5.2,2.9,-21.9,27.5,42.8*
Cc1ccccc1NC(=O)c1c(C)oc2ccc(O)c(CN3CCC(C)CC3)c12,-0.6,-0.5,13.1,9.9,3.8
CCNC(=O)C1CCN(c2nc3ccccc3nc2C(F)(F)F)CC1,-3.6,0.5,1.8,-2.4,9.5
COc1ccccc1CNC(=O)Cc1csc2nc(-c3ccccc3)cn12,-3.0,-0.1,-35.5*,-1.7,-1.6
Cc1cc2c(s1)c1cnn(Cc3cccc(C(F)(F)F)c3)c(=O)c1n2C,-5.8,1.2,-4.2,-2.6,6.8
Cc1cc(Cl)cc(Cl)c1OCCN1CCCC1,-0.2,0.3,-31.0*,7.5,3.2
Cc1cc2oc(=O)cc(CN3CCCCC3)c2cc1C,1.2,-0.2,-8.9,-2.1,0.7
Cc1cc(/C=N/NC(=O)c2ccncc2)c(C)n1-c1ccccc1,-5.3,-1.0,-2.5,-6.4,1.5
Cc1ccc(C(=O)N2CCCC(CCC(=O)N3CCN(c4ccccn4)CC3)C2)cc1C (stereo not given),-5.3,-0.5,-39.5*,-4.7,7.1
